Holding throughout (assay): yeast three-hybrid, YBZ-1, SC-Leu-His + 0.5 mM 3-AT, 4 days
Common to all, as to details: tags: N-Gal4 AD-HA kept; label: inside an RPR1-promoter hybrid RNA with tandem MS2 sites; ssRNA

One test concerns the target PUM1 PUF domain R5-DFL (Homo sapiens, UniProt Q14671 828-1176, C1007D;R1008F;Q1011L). In short, it runs like this: (§1)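 Sequencing with Illumina followed PCR amplification of the repeat regions from transformants grown four days on SC-Leu (input) or SC-Leu-His + 0.5 mM 3-AT (selection). The transformants were strain YBZ-1 with a LexA–MS2 coat fusion and a HIS3 reporter, carrying Pumilio-1 PUF domain libraries and matching RNA elements. The interaction score is the log change in variant frequency from input to selection, computed in log2 with a pseudocount of 1 for absent variants.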

The next test deals with PUM1 PUF domain R4-CLQ (Homo sapiens, UniProt Q14671 828-1176, N971C;H972L). In short, it runs like this: as §1
In another test the target is PUM1 PUF domain R5-HNR (Homo sapiens, UniProt Q14671 828-1176, C1007H;R1008N;Q1011R). In a few lines:
as §1

A further test has as its target PUM1 PUF domain R7-GQR (Homo sapiens, UniProt Q14671 828-1176, S1079G;N1080Q;E1083R). In a few lines:
as §1

A further test addresses PUM1 PUF domain R7-EFR (Homo sapiens, UniProt Q14671 828-1176, S1079E;N1080F;E1083R). In a few lines: as §1
Another test has as its target PUM1 PUF domain R1-SPE (Homo sapiens, UniProt Q14671 828-1176, R864P;Q867E). In short, it runs like this: as §1
The target of a further test is PUM1 PUF domain R3-FCV (Homo sapiens, UniProt Q14671 828-1176, C935F;R936C;Q939V). In short, it runs like this: as §1
Another test addresses PUM1 PUF domain R4-FAA (Homo sapiens, UniProt Q14671 828-1176, N971F;H972A;Q975A). In a few lines:
as §1

Another test has as its target PUM1 PUF domain R4-QHK (Homo sapiens, UniProt Q14671 828-1176, N971Q;Q975K). In short, it runs like this:
as §1

For “GGCUAGAACUAGUGGAUCCCCCGGCGCCCGGCGGCUCGAGCCCGGGUAAGUGUAAAUAGUCUGCAUGCCGCCGGGCGCCAUGCCUGCAGGUCGACUCUAGAAAACAUG”, the binding signal was 3.51 log2 enrichment (interaction score) with PUM1 PUF domain R5-DFL and 3.83 log2 enrichment (interaction score) with PUM1 PUF domain R4-CLQ.

With “GGCUAGAACUAGUGGAUCCCCCGGCGCCCGGCGGCUCGAGCCCGGGUAAGUGUUAAUAGUCUGCAUGCCGCCGGGCGCCAUGCCUGCAGGUCGACUCUAGAAAACAUG”, the binding signal with PUM1 PUF domain R5-HNR was 4.6 log2 enrichment (interaction score).

Turning to “GGCUAGAACUAGUGGAUCCCCCGGCGCCCGGCGGCUCGAGCCCGGGUAAGUUUAAAUAGUCUGCAUGCCGCCGGGCGCCAUGCCUGCAGGUCGACUCUAGAAAACAUG”, the binding signal with PUM1 PUF domain R7-GQR was 2.78 log2 enrichment (interaction score); with PUM1 PUF domain R7-EFR, 2.09 log2 enrichment (interaction score).

Consider “GGCUAGAACUAGUGGAUCCCCCGGCGCCCGGCGGCUCGAGCCCGGGUAAGUGUAAAUUGUCUGCAUGCCGCCGGGCGCCAUGCCUGCAGGUCGACUCUAGAAAACAUG”, for which the binding signal in the test with PUM1 PUF domain R1-SPE is 2.78 log2 enrichment (interaction score).

Take “GGCUAGAACUAGUGGAUCCCCCGGCGCCCGGCGGCUCGAGCCCGGGUAAGUGUAAGUAGUCUGCAUGCCGCCGGGCGCCAUGCCUGCAGGUCGACUCUAGAAAACAUG”: the binding signal with PUM1 PUF domain R3-FCV was 4.56 log2 enrichment (interaction score).

In the case of “GGCUAGAACUAGUGGAUCCCCCGGCGCCCGGCGGCUCGAGCCCGGGUAAGUGUAUAUAGUCUGCAUGCCGCCGGGCGCCAUGCCUGCAGGUCGACUCUAGAAAACAUG”, the binding signal with PUM1 PUF domain R4-FAA is 2.2 log2 enrichment (interaction score).

Regarding “GGCUAGAACUAGUGGAUCCCCCGGCGCCCGGCGGCUCGAGCCCGGGUAAGUCUAAAUAGUCUGCAUGCCGCCGGGCGCCAUGCCUGCAGGUCGACUCUAGAAAACAUG”, the binding signal with PUM1 PUF domain R7-EFR is 2.21 log2 enrichment (interaction score).

In the case of “GGCUAGAACUAGUGGAUCCCCCGGCGCCCGGCGGCUCGAGCCCGGGUAAGUGUACAUAGUCUGCAUGCCGCCGGGCGCCAUGCCUGCAGGUCGACUCUAGAAAACAUG”, the binding signal in the test with PUM1 PUF domain R4-QHK was 3.41 log2 enrichment (interaction score).

Source of the values: paper PMC8384837, “Expanding the binding specificity for RNA recognition by a PUF domain”.
